About 83,000 compounds went through this panel and 20% of them were active in at least one assay; those are over-represented in the sample as a whole.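 96-well plates, one dose, 48 hours. Percent growth reported; active if below 10.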 A number with no mark means an inactive call. Activity calls are given as the source filed them.
Tested on: MDA-MB-468 breast
Test: NCI-60 one-dose screen, 48 h (100 = growth as untreated, 0 = no growth, -100 = all killed)
Conditions: 10 µM unless noted

`CCc1nnc(CNc2ccc(Cl)cc2)o1` and `CCCNc1nc(SC)nc(-c2cccc(N)c2)c1C#N` are the same in growth: 114% for the first, 114% for the second.

First: O=c1oc2c(cc1-c1ccccc1)c[n+]([O-])c1ccccc21
Second: Nc1nc(-c2cccc(Br)c2)cc(-c2cc3ccccc3oc2=O)n1
The growth of the first is higher: 104% for the first, 91.8% for the second.

Compared with `CC/C(=C/c1c(O)cccc1OC)c1ccc2c(OC)cccc2[o+]1`, `CCOC(=O)c1c(Nc2ccccc2)nn2c(-c3ccc(OC)c(OC)c3)ccnc12` is lower in growth: 95.1% for the first, 37.7% for the second.

First: c1cnc2ccc3ncccc3c2c1
Second: COc1ccc(-c2nc3ncccn3c2-c2nc3ccc(Br)cc3[nH]2)cc1
The growth of the first is higher: 122% for the first, 75.6% for the second.

First: CCN1C(=O)N(CC)C2C1NN=c1s/c(=C\c3ccccc3Br)c(=O)n12 (stereo not given)
Second: CC1=N/C(=C\c2cccc(Br)c2)C(=O)O1
The growth of the first is lower: 27.5% for the first, 107% for the second.

Going from `COc1cc(/C=C/C(=O)c2cccc(-n3cc(-c4cc(OC)c(OC)c(OC)c4)[nH]c3=O)c2)cc(OC)c1OC` to `COc1cc(OC)c(/C=C/S(=O)(=O)Cc2ccc(OC)c(NC(=O)CCC(=O)NO)c2)c(OC)c1`, the growth rises from 27.7% to 40.4%.

First: CCN(CC)CCNC(=O)C(Cl)=C1C(Cl)=C(Cl)C(Cl)=C1Cl
Second: Cc1cc(CC(=O)NCCO)n(CCO)c(=O)c1
The growth of the first is lower: 75.8% for the first, 113% for the second.

Compared with `FC(F)(F)Oc1ccc2c(c1)C[C@H]1C[C@@H](c3ccoc3)N2O1`, `O=C(N/N=C/c1ccc(OC(F)F)c(OC2CCCC2)c1)c1cnn2c1NC(c1ccccc1)C2` (stereo not given) is lower in growth: 118% for the first, 84% for the second.

Compared with `COc1ccc(CCl)c(C)c1OC`, `COc1ccc(-c2cn3c(-c4ccc(OC)cc4)cnc3c(Oc3ccc4c(C)cc(=O)oc4c3)n2)cc1` is lower in growth: 109% for the first, 43.9% for the second.

Compared with `NC(=O)CCC(C(=O)O)N1C(=O)c2ccc(O)cc2C1=O` (stereo not given), `CC1=C(C(=O)Nc2nc(-c3ccc(Cl)cc3)cs2)[C@H](c2ccc(O)cc2)NC(=O)N1` is lower in growth: 109% for the first, 95% for the second.

First: O=c1cc(/C=N\Nc2nc(-c3ccc(Cl)cc3Cl)cs2)c2cc(Cl)ccc2o1
Second: O=C(COc1ccc(/C=C2\Cc3ccc(Cl)cc3C2=O)cc1)Nc1nc2ccccc2s1
The growth of the first is lower: 102% for the first, 109% for the second.

Compared with `COc1cc(NS(=O)(=O)c2ccc(N)cc2)ncn1`, `O=S(=O)(NCCCNc1nccc(-n2cnc3ccccc32)n1)c1ccc(F)cc1` is lower in growth: 105% for the first, 50.2% for the second.

First: Cc1ccc(Cn2c(N3CCC(C(=O)NCc4cccs4)CC3)nc3ccccc32)cc1
Second: CCCc1[nH]c(-c2cc(N)ccc2Cl)c2c1C(=O)CCCC2
The growth of the first is higher: 95.3% for the first, 93.7% for the second.

First: CCOC(=O)CC(C)=N
Second: Cc1cc2c(-c3nc4ccccn4c3NC3CCCCC3)c(O)c(O)cc2c(O)c1-c1c(C)cc2c(-c3nc4ccccn4c3NC3CCCCC3)c(O)c(O)cc2c1O
The growth of the first is higher: 92.8% for the first, 13.9% for the second.

`CCCCCCCCCCCCCCCCCCOP(=O)([O-])OC1CC[N+](C)(C)CC1` was tested, and the growth was 0% (active).
For `COc1cc(/C=C2\CN(C(=O)CCN3CCC(=NO)CC3)C/C(=C\c3cc(OC)c(OC)c(OC)c3)C2=O)cc(OC)c1OC`, the growth was -41.2% (active).
`CC(=O)/C(=C\c1c(-c2ccccc2)[nH]c2ccccc12)S(=O)(=O)c1ccccc1` was tested, and the growth was 6.12% (active).
`C=C1[C@@H](O)C[C@H]2C(C)(C)C[C@H](Cl)C[C@]2(C)[C@H]1C[C@H](O)[C@H]1CC(=O)NC1=O` was tested, and the growth was -47.5% (active).
`O=C(Nc1cccc(-n2cc(-c3ccncc3)c(-c3ccc(Cl)c(O)c3)n2)c1)Nc1cc(C(F)(F)F)cc(C(F)(F)F)c1` was tested, and the growth was -23.9% (active).
For `N#Cc1c(-c2ccc(Cl)cc2)csc1NC(=O)Nc1cccc(C(F)(F)F)c1`, the growth was 7.03% (active).
For `C1=C\COCc2cc(ccc2OCCN2CCCC2)Nc2nccc(n2)-c2cccc(c2)COC/1`, the growth was -53.7% (active).
In the case of `Cc1n(Cc2ccc3ccccc3c2)cc[n+]1Cc1ccc2ccccc2c1`, the growth is reported as -22.8% (active).
For `O=C(Cc1ccccc1)c1ccc(O)c(Cl)c1`, the growth was -1.16% (active).
`CN1CCN(c2ccc(-c3cc4c(Nc5ccc(F)c(Cl)c5)ncnn4c3)cc2)CC1` was tested, and the growth was 7.99% (active).
`C/C=C(/C)C(=O)OC1C=C(CO)C(=O)C(OC(=O)/C(C)=C\C)C1C(C)C` (stereo not given) was tested, and the growth was -50.9% (active).
In the case of `COc1cc(C(C)n2cc(-c3ccccc3)nn2)ccc1OC1CCCC1` (stereo not given), the growth is reported as 5.07% (active).

— PubChem BioAssay (NCI)
